According to PubChem BioAssay AID504766 (The Scripps Research Institute Molecular Screening Center, 2011):
The whole screen tested about 340,000 compounds, of which about 3,400 (1%) were called active.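 Rule for the calls: active = inhibition above the mean over all tested compounds plus 3 SD (cut at about 4.2% in these data); inactive = the rest.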 Shown is part of a subset that was picked to be rich in actives.

The molecules below were run against Nuclear receptor subfamily 0 group B member 1 (Homo sapiens) (UniProt P51843) (assay: relief of DAX1 transcriptional repression – cell-based, HEK293, Gal4-DAX1, luciferase luminescence, primary screen (AID 504766;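 note: 0% = DAX1-transfected cells with DMSO and 100% = empty-vector control cells with DMSO; inhibition shows as a rise in luminescence from relieved DAX1 repression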)). Conditions: HEK293 Gal4-DAX1 luciferase reporter, at 6.75 µM, hits give high values.
Sequence of Nuclear receptor subfamily 0 group B member 1 (Homo sapiens) (P51843 207-470 limits assumed): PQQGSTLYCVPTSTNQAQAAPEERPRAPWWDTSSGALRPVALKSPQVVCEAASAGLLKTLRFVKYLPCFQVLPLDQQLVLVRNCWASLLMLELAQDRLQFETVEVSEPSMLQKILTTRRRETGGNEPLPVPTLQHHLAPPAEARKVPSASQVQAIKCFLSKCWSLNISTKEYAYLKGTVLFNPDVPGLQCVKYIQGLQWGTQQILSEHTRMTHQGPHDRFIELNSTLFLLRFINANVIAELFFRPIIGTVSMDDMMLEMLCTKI
In the case of `C[C@@H]1CN([C@H](C)CO)C(=O)CCCn2cc(nn2)CO[C@H]1CN(C)S(C)(=O)=O`, the inhibition is reported as 0.1% (inactive). For `Fc1cccc(Cc2noc(CN3CCN(c4cnccn4)CC3)n2)c1`, the inhibition was -1.08% (inactive). In the case of `O=[N+]([O-])c1ccc2c(c1)C(O)n1nc(-c3ccccc3)nc1S2` (configuration not stated), the inhibition is reported as 6.7% (active). `COC(=O)c1cccc(N(C(=O)CNC(=O)c2cccs2)C(C(=O)NCC2CCCO2)c2ccc(OC)c(OC)c2)c1` (configuration not stated) was tested, and the inhibition was 4.73% (active). `COc1ccc(-c2nnc(-c3ccc4ccccc4c3)o2)cc1` was tested, and the inhibition was 0.71% (inactive). `CCOC(=O)C=Cc1ccc(C(=O)OCC)[nH]1` was tested, and the inhibition was -1.29% (inactive). For `C[C@H]1CN([C@@H](C)CO)C(=O)c2cc(-c3ccccc3F)cnc2O[C@H]1CN(C)C(=O)C1CCOCC1`, the inhibition was 1.09% (inactive). With `C[C@H]1CN([C@@H](C)CO)C(=O)c2cc(Br)cnc2O[C@H]1CN(C)S(=O)(=O)c1cccs1` the inhibition was 0.93% (inactive). With `O=C(Nc1ccc(Sc2ccc(Br)cc2)cc1)c1ccco1` the inhibition was -0.97% (inactive). With `Cc1cccc(S(=O)(=O)N(C)C[C@@H]2OCc3cnnn3CCCC(=O)N([C@H](C)CO)C[C@@H]2C)c1` the inhibition was -0.51% (inactive). For `CCOc1cc(/C=N/NC(=O)c2ccncc2)cc(Br)c1O`, the inhibition was -0.05% (inactive). With `c1ccc(-c2cc(-c3ccccc3)[nH]n2)cc1` the inhibition was 5.19% (active). In the case of `COC(=O)/C=C/C(=O)NCc1ccco1`, the inhibition is reported as 1.74% (inactive). For `CC1CCCCC1NC(=O)Cn1c(=O)cnc2ccccc21` (configuration not stated), the inhibition was -1.16% (inactive). `O=C(c1ccco1)N1CCN(CCOc2ccccc2)CC1` was tested, and the inhibition was 3.53% (inactive). `COc1ccc(C(=O)OCC(=O)c2cc(C)n(CC3CCCO3)c2C)cc1[N+](=O)[O-]` (configuration not stated) was tested, and the inhibition was 0.28% (inactive). In the case of `O=C(CN1CCN(S(=O)(=O)c2cc(Cl)ccc2Cl)CC1)c1ccc(O)c(O)c1`, the inhibition is reported as 0.26% (inactive). `CC1(C)C2CCC1(C)C(OC(=O)c1ccc(O)cc1)C2` (configuration not stated) was tested, and the inhibition was 4.45% (active). In the case of `CCN(CC)C(=O)C1=C(C)N(Cc2ccc(F)cc2)C(=O)C(CC(=O)NCc2cccc3ccccc23)C1` (configuration not stated), the inhibition is reported as -0.64% (inactive). In the case of `COCCNc1ccc(-c2n[nH]c(=O)c3ccccc23)cc1[N+](=O)[O-]`, the inhibition is reported as -1.07% (inactive). `Cc1ccc(NC(=O)Cn2sc3ccccc3c2=O)cc1` was tested, and the inhibition was 2.09% (inactive). For `C#CCN(C[C@H]1[C@H](OC(=O)NC2CCCC2)[C@H](OC(=O)NC2CCCC2)C[C@H]2C(=O)N(c3ccccc3)C(=O)[C@@H]12)S(=O)(=O)c1ccc(C)cc1`, the inhibition was -0.02% (inactive). With `COc1ccc(OC)c(C(=O)NC2CCCc3c2cnn3-c2cc(C)cc(C)c2)c1` (configuration not stated) the inhibition was -1.87% (inactive). For `CCOC(=O)c1cc(-c2sc(NC(=O)c3ccccc3)nc2C)n(Cc2ccccc2)n1`, the inhibition was -1.03% (inactive). `CCN(CC)C(=O)C1=C(C)N(Cc2ccc(C(C)(C)C)cc2)C(=O)C(CC(=O)NCc2cccc3ccccc23)C1` (configuration not stated) was tested, and the inhibition was -0.14% (inactive). In the case of `CCCCN1C(=O)C(CC(=O)NC(c2ccccc2)c2ccccc2)CC(C(=O)N2CCOCC2)=C1C` (configuration not stated), the inhibition is reported as 0.88% (inactive). With `CCCCN(C(C)=O)c1ccc2c(c1)C1CC2CCN1Cc1ccccc1` (configuration not stated) the inhibition was 1.48% (inactive). In the case of `Cc1ccc(NC(=O)/C(=C\c2ccccc2)NC(=O)c2ccco2)cc1`, the inhibition is reported as 0.33% (inactive). `COc1ccc(C(=O)O/N=C(\N)c2ccccn2)cc1[N+](=O)[O-]` was tested, and the inhibition was 4.71% (active). With `CC1(C)CN(CCc2ccccc2)C(=O)[C@H]1CC(=O)Nc1ccc(Br)cc1` the inhibition was 0.23% (inactive). `CC1CC(=NNC(=O)C2COc3ccccc3O2)CC(C)(C)C1` (configuration not stated) was tested, and the inhibition was 0.05% (inactive). For `Cc1ccc(/C(N)=N/OC(=O)COc2ccc(Cl)c(C)c2)cc1`, the inhibition was -0.49% (inactive). With `O=C(O)c1ccccc1Cc1ccc(F)c2ccccc12` the inhibition was 1.12% (inactive). For `O=C(NCc1nnnn1-c1ccc(Cl)cc1)c1ccc([N+](=O)[O-])o1`, the inhibition was 0% (inactive). For `O=C(Cn1c(=S)nc2ccccn21)N1CCc2ccccc2C1`, the inhibition was 1.21% (inactive). For `CCOC(=O)c1cn[nH]c1NC(=S)Nc1ccccc1`, the inhibition was 6.19% (active). With `Cc1nnc(SC(C)C(=O)c2c[nH]c3ccccc23)n1C1CC1` (configuration not stated) the inhibition was 0.71% (inactive). With `COc1ccc(C(=O)OCC(=O)NCCCc2ccccc2)cc1OC` the inhibition was -0.04% (inactive). For `Cc1ccc(CCNC(=O)CN2C(=O)CSc3ccc(S(=O)(=O)N4CCOCC4)cc32)cc1`, the inhibition was 0.18% (inactive). For `COc1ccc(NC(=S)NCC2CCN(c3ccc(OC)cc3)C2)cc1` (configuration not stated), the inhibition was 0.86% (inactive). With `CC(=O)N1CCN(CCN=CC2=C(O)CC(C)(C)CC2=O)CC1` the inhibition was 0.1% (inactive). With `CC(=O)c1ccccc1NC(=O)COC(=O)C1COc2ccccc2O1` (configuration not stated) the inhibition was 0.71% (inactive). In the case of `CNC(=O)C[C@H]1C(=O)N(Cc2ccccc2)C[C@@H]1CSC`, the inhibition is reported as 0.53% (inactive). `CCCCN(C(=O)CSCc1ccc(C)cc1)c1c(N)n(Cc2ccccc2)c(=O)[nH]c1=O` was tested, and the inhibition was 0.19% (inactive). In the case of `CCOC(=O)C1(C(F)(F)F)N=C(N(C)C)OC(N(C)C)=N1`, the inhibition is reported as 5.05% (active). For `NC(=O)C1(Nc2ccc([N+](=O)[O-])cc2)CCCC1`, the inhibition was -1.28% (inactive). In the case of `CC(C)(CNC(=O)c1cc(=O)[nH]c2ccccc12)N1CCOCC1`, the inhibition is reported as -0.11% (inactive). For `Cc1cc(C)c(C#N)c(SCc2ccc3c(c2)OCO3)n1`, the inhibition was -0.08% (inactive). In the case of `CCOC(OCC)c1ccc(/C=C\c2nccc(N)n2)cc1`, the inhibition is reported as 4.34% (active). For `Cn1c(SCC(=O)Nc2cccc(NC(=O)c3cccs3)c2)nnc1-c1ccncc1`, the inhibition was -0.64% (inactive). `OCCC1CN(Cc2cccc(OC3CCCC3)c2)CCN1Cc1ccsc1` (configuration not stated) was tested, and the inhibition was 5.86% (active). For `O=C(Nc1ccc2c(c1)[C@@H]1C[C@@H](CC(=O)N3CCCCC3)O[C@@H](CO)[C@@H]1O2)NC1CCCCC1`, the inhibition was 0.47% (inactive). For `Cc1ccc(S(=O)(=O)N2C[C@]3(O)C[C@@H]4C(=O)N(c5ccccc5)C(=O)[C@@H]4C[C@]3(OC(=O)NC3CC3)C2)cc1`, the inhibition was -1.25% (inactive). For `COc1ccc(NC(=O)C(C)SCc2ccccc2)cc1` (configuration not stated), the inhibition was 6.52% (active). With `Cc1ccc(Oc2nc3ccccc3n3c(C)nnc23)cc1` the inhibition was -0.82% (inactive). For `Cc1ccc(-c2ccc(C3=CC(=O)CC(C)(C)C3=O)cc2)cc1`, the inhibition was 3.24% (inactive). For `CSc1nnnn1-c1c(C)cc(C)cc1C`, the inhibition was 5.68% (active). With `O=C(Nc1ccccc1N1CCOCC1)c1csc2c1CCCC2` the inhibition was -0.73% (inactive). `c1cc(-n2cnnn2)ccc1NC1=NCCC1` was tested, and the inhibition was 5.97% (active). In the case of `O=C(CSc1ccc(Cl)cc1)NC1CC1`, the inhibition is reported as 0.27% (inactive). With `COc1ccc(-c2noc(-c3cccc(OC)c3OC)n2)cc1OC` the inhibition was 4.33% (active). With `COCC(=O)N(C)C[C@H]1Oc2cc(Br)ccc2S(=O)(=O)N([C@H](C)CO)C[C@H]1C` the inhibition was 1.77% (inactive).
